Assay results from PubChem BioAssay (NCI).
The panel holds about 79,000 compounds, 15% with a hit somewhere; the sample as a whole holds those more often. No stated cut-off is given here; in the data, active means growth inhibition above about 70%; inactive means the rest.

Key:
[1] = NCI Yeast Anticancer Drug Screen. Data for the rad50 strain (AID 155);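 further: 0% = growth of vehicle-only cultures of the same strain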; details: S. cerevisiae rad50 strain growth inhibition; at 50.0 µM; hits give high values
Method in brief: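 Vehicle-treated cultures provide the reference for the growth inhibition reported for compound-exposed, repair-deficient yeast.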

[2] = NCI Yeast Anticancer Drug Screen. Data for the mec2-1 strain (AID 157); details: S. cerevisiae mec2-1 strain, at 50.0 µM, hits give high values
Method in brief: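 Strain: mec2-1 (DNA repair/cell cycle alteration). Compound exposure, then growth measured; inhibition expressed relative to vehicle.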

[3] = NCI Yeast Anticancer Drug Screen. Data for the sgs1 mgt1 strain (AID 161);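 further: 0% = growth of cultures given vehicle only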; details: S. cerevisiae sgs1 mgt1 strain, at 50.0 µM, hits give high values
Method in brief: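 Inhibition of yeast growth, normalised to vehicle-treated controls, is reported for a strain bearing genetic alterations in DNA damage repair.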

[4] = NCI Yeast Anticancer Drug Screen. Data for the cln2 rad14 strain (AID 165);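 further: 0% = growth equal to vehicle treated cultures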; details: S. cerevisiae cln2 rad14 strain, at 50.0 µM, hits give high values
Method in brief: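 Compounds are applied to the cln2 rad14 yeast strain, and growth is then compared with that of vehicle-treated cultures to give inhibition.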

[5] = NCI Yeast Anticancer Drug Screen. Data for the bub3 strain (AID 167); details: S. cerevisiae bub3 mutant strain, at 50.0 µM, hits give high values
Method in brief: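 Mutant yeast screening strain plus compound; vehicle-treated cultures serve as the 0% inhibition reference.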

[6] = NCI Yeast Anticancer Drug Screen. Data for the mlh1 rad18 strain (AID 175); details: S. cerevisiae mlh1 rad18 strain growth inhibition; at 50.0 µM; hits give high values
Method in brief: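 Read-out is yeast growth inhibition, calculated against vehicle-only controls. The compound was applied to a strain engineered with DNA damage repair alterations.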

Measured: growth inhibition

O=C(CCl)Nc1ccc(O)c2ccccc12
inactive: [1] 14.8% | [2] 4.65% | [3] 7.45% | [4] 9.95% | [5] 5.85% | [6] 36.8%

Clc1ccc(-c2ncc(-c3ccccc3)o2)cc1
inactive: [1] 20.8% | [2] -13.7% | [3] -6.75% | [4] 4.2% | [5] 33.6% | [6] -9.9%

CC(CCc1ccccc1)NC(=O)c1ccccc1 (stereo unspecified)
inactive: [1] 5% | [2] -40.1% | [3] -1.45% | [4] 11.2% | [5] 10.7% | [6] -16.6%

Cc1ccnc(NS(=O)(=O)c2ccc(N=Cc3ccccc3O)cc2)n1
inactive: [1] -28.4% | [2] -20.1% | [3] -13.9% | [4] -40.4% | [5] -36.2% | [6] -0.5%

COC(=O)c1nnn(-c2c(C)cccc2C(C)C)c1C(=O)c1ccccc1
inactive: [1] 6% | [2] -2.45% | [3] -2.15% | [4] -7.6% | [5] -23.8% | [6] 24.1%

C/C(=N\S(=O)(=O)c1ccc([N+](=O)[O-])cc1)OCC(C)C
inactive: [1] 11.2% | [2] -8.4% | [3] 14.7% | [4] -47.9% | [5] 10.7% | [6] 2.25%

COc1cc2c(oc(=O)c3c4occc4cc(OC)c23)c2cccc(OCc3ccccc3)c12
inactive: [1] 2% | [2] 14.9% | [3] -11.8% | [4] 8.35% | [5] -20.9% | [6] 3.85%

CC1=NNC(c2ccco2)C1 (stereo unspecified)
inactive: [1] 10.2% | [2] 5.6% | [3] 12.8% | [4] 18.1% | [5] 11.9% | [6] 5.7%

COc1ccc(C)cc1N
inactive: [1] 19.2% | [2] -5.3% | [3] -1.15% | [4] 24.4% | [5] -3.2% | [6] 24.4%

Nc1ccn([C@H]2CO[C@@H](CO)O2)c(=O)n1
inactive: [1] -53% | [2] -46.4% | [3] -18.7% | [4] 0.75% | [5] -14.7% | [6] -22.2%

CCN(CC)c1ccc2c(c1)Oc1cc(N(CC)CC)ccc1C2c1ccccc1C(=O)O
inactive: [1] -10.2% | [2] -32.6% | [3] -1.5% | [4] 13.8% | [5] 3.6% | [6] -3.45%

OCCNc1ncnc2nc[nH]c12
inactive: [1] -17.9% | [2] -3.5% | [3] -12.5% | [4] 65.5% | [5] -46.5% | [6] 2.5%

CCOC(=O)NNC(C)(C)C
inactive: [1] 4.15% | [2] 4.35% | [3] 4.5% | [4] 21.8% | [5] -9% | [6] -3.7%

COC(=O)/C(C#N)=C1\CCC(OC)N1 (stereo unspecified)
inactive: [1] -4.25% | [2] 6.95% | [3] -21.2% | [4] 3.7% | [5] -13.1% | [6] -24.9%

CC(=O)Oc1ccc2ccccc2c1CS(=O)(=O)O
inactive: [1] 5.6% | [2] 6.05% | [3] 10.9% | [4] 4.35% | [5] 3.35% | [6] 10.4%

Cc1ccc2cccc3c2c1CC1(C3=O)S(=O)(=O)OCCOS1(=O)=O
inactive: [1] 9.2% | [2] 4.45% | [3] 20.1% | [4] 14.7% | [5] 39% | [6] -2.3%

CCCCCCCCCCNC(=O)CCC(NC(=O)c1ccc(N(C)Cc2cnc3nc(N)nc(N)c3n2)cc1)C(=O)NCCCCCCCCCC (stereo unspecified)
inactive: [1] 5.7% | [2] 3.35% | [3] -4.15% | [4] 6.1% | [5] -13.2% | [6] -3.65%

CCC(=O)/C=C/c1ccccc1O
inactive: [1] 11.6% | [2] 9.55% | [3] 31.4% | [4] 17.4% | [5] 20.4% | [6] 13.3%

O=C(Nc1ccccc1Br)c1cccc([N+](=O)[O-])c1O
inactive: [1] 37.5% | [2] 35.2% | [3] 45.5% | [4] 38.2% | [5] 29.4% | [6] 37.1%

O=C(O)c1oc2cccc3c2c1CCC3
inactive: [1] -3.6% | [2] 1.3% | [3] 5.4% | [4] -10.3% | [5] -1.35% | [6] -4.2%

CCc1cc2c(c3c1CCC3=O)CC1(Cc3ccc(C)cc3C1)C2 (stereo unspecified)
inactive: [1] -47.1% | [2] -54.5% | [3] -32.5% | [4] -21.6% | [5] -22.1% | [6] -44.7%
